Cycloheximide cs: counter-screen hit for Shiga toxin inhibitors, cycloheximide | cell reporter, cycloheximide protein synthesis inhibition counterscreen | max response, % | hit rate 12% among 300,000 | AID 2314; in the data active means max response mostly above about 13%, no sharp cut-off; inactive means mostly below about 14%; further: read at 38.3 µM for the half of the compounds with a filed dose; 0% is about no effect
MARV entry inh: inhibitors of Marburg virus binding or cell entry; Potency, µM (highest dose often 37.8 µM), for inactives: at the highest dose activity change, negative = inhibition, most hits filed as inhibitors; hit rate 1.8% among 300,000; Marburg virus pseudotyped entry inhibition, cell reporter; calls by dose curve; tested in HEK293 cells; further: potency means the concentration at half of the fitted maximal effect; on the % scale 0 is the no-effect control and ±100 the full control effect
Shiga inhibitor: Shiga toxin inhibition | Vero cells, Shiga toxin protein synthesis inhibition reporter | inhibition, % at 38.7 µM | hit rate 9.2% among 290,000 | AID 2315; in the data active means inhibition mostly above about 28%, no sharp cut-off; inactive means mostly below about 43%; further: 0% is about no effect
AMA1 RON2 block: AMA1-RON2 (P. falciparum) interaction inhibition. AlphaScreen AMA1-biotinylated RON2 peptide binding. Potency, µM (top dose mostly 58.2 µM), without a hit: at the top dose activity change, negative = inhibition, usual class: inhibitors. hit rate 0.2% among 360,000. AID 720542; active means well fitted inhibition curve with a large enough effect; inconclusive means small, poorly fitted or top-dose-only effect; inactive means no such curve, though single readings can be large or run the other way;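 further: potency means the concentration at half of the fitted maximal effect; 0% = vehicle wells and -100% = peptide control; nearly all actives have a fitted effect of over 45% in size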
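AMA1 (3D7) with his tag at 25 nM final met compounds first, then biotinylated RON2 peptide at 25 nM; detection used donor plus acceptor beads, 10 µg/mL apiece, read by AlphaScreen after 30 min at room temperature.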
LASV entry inh: inhibitors of Lassa virus binding or cell entry. Potency, µM (series often up to 37.9 µM), for the others: at the highest dose activity change, negative = inhibition, usual class: inhibitors. hit rate 1.2% among 300,000. Lassa virus pseudotype entry inhibition, cell reporter; calls by dose curve; tested in HEK293 cells; further: potency means the concentration at half of the fitted maximal effect; on the % scale 0 is the no-effect control and ±100 the full control effect; nearly all actives have a fitted effect of over 50% in size
An asterisk follows results filed as active; ? = inconclusive; . = not tested or not shown; + = active, no number; [ ] = remark or other dose. This excerpt belongs to a sample that is enriched for hits.

SMILES	Cycloheximide cs	MARV entry inh	Shiga inhibitor	AMA1 RON2 block	LASV entry inh
CN(C)S(=O)(=O)Oc1cccc(C(=O)Nc2ccc(Cl)c(Cl)c2)c1	72*	-25%	117*	55%	?
CC(C)(C)S(=O)(=O)N1Cc2ccc(CO)cc2[C@H]1CCO	.	.	.	8%	.
CC[C@@]1(C(=O)OC)N[C@H](CN(C)S(=O)(=O)c2ccc(C(C)(C)C)cc2)[C@@H]2C(=O)N(C)C(=O)[C@@H]21	.	.	.	2%	.
N/C(=N\OC(=O)c1ccco1)c1cccc(Br)c1	40*	-7%	154*	2%	?
COc1ccccc1OCC(=O)Nc1ccc(C(=O)Nc2ccccc2C(=O)O)cc1	.	.	.	1%	.
C=CCn1c(NCc2cc(Cl)ccc2O)nc2ccccc21	1	?	-6	0%	?
CN(C(=O)c1ccc(OCC=C(c2ccccc2)c2ccccc2)cc1)c1ccccc1I	3	.	14	.	.
Cc1cc(C(=O)Nc2cc(C)n(Cc3ccc(Cl)cc3)n2)no1	15	-21%	32	-2%	-17%
Cn1c(CN2CCCC2)nc2cc(NC(=O)c3cccs3)ccc21	35*	?	65*	15%[2.32 µM]	7%
CCCOc1cccc(OCCSc2nc(C)cc(=O)[nH]2)c1	46*	-20%	31	-2%	?
Cc1sc(NC(=O)c2ccc(=O)n(C)n2)nc1-c1ccccc1	32*	15%[46.1 µM]	42	6%	?
CC(=O)c1sc(NC(=O)CCOc2ccccc2)nc1C	34*	.	77*	-6%	.
O=C(CSc1nc(-c2ccccc2)ns1)NCC1CCCO1 (stereo unspecified)	45*	7%[46.1 µM]	65*	0%	?
Cc1ccc(-c2nnn(CCC(=O)NC(C)(C)C)n2)cc1	32*	-5%[46.1 µM]	52*	0%	26%
CCc1cc(CNC(=O)c2cc(COc3ccc(C)nc3)on2)on1	44*	-1%	59*	8%	2%
CC(=O)c1ccc(N2CCN(CC(=O)N(CC(C)C)c3c(N)n(CC(C)C)c(=O)[nH]c3=O)CC2)cc1	12*	0%	-9	-10%	?
COc1ccc(OC)c(S(=O)(=O)CC(O)COc2ccccc2Cl)c1 (stereo unspecified)	-3	.	-14	-7%	.
CCOc1cccc(C(=O)Nc2ccncc2)c1	-1	?	-2	11%	-2%[46.1 µM]
C/C(=N\NC(=O)C(=O)Nc1cc(Cl)ccc1Cl)c1ccncc1	-4	9%	2	3%	8%
O=C(c1cccc(C(=O)N(c2ccccn2)C2CCCCC2)c1)N(c1ccccn1)C1CCCCC1	-6	9.2µM*	43	2%	?
COc1ccc(C(NC(C)=O)c2cc(Cl)c3cccnc3c2O)cc1 (stereo unspecified)	-5	.	.	14%	.
O=C(CCc1ccccc1)NCCSCc1c(F)cccc1Cl	23*	4%	14	-7%	-7%
S=C(NCCc1ccccn1)Nc1ccc(Cl)c(Cl)c1	2	-35%	41*	8%	13%
CC(=O)Nc1ccc(Oc2nc(-c3ccccn3)nc3ccccc23)cc1	58*	?	54*	68%	?
CCNC(=O)C1(C)CCN(C(=O)c2ccc(OC(F)F)cc2)C1 (stereo unspecified)	.	.	.	-9%	.
SMILES	Cycloheximide cs	MARV entry inh	Shiga inhibitor	AMA1 RON2 block	LASV entry inh
Cc1ccc(C)c(Cn2nnc3c(=O)[nH]c(C(=O)NCc4ccco4)nc32)c1	-3	-17%	-21	62%	-18%[14.3 µM]
Cc1cccc(Nc2nnc(SCC(=O)NCC3CCCO3)s2)c1C (stereo unspecified)	.	-20%	.	26%	11%
Cc1nc(C)c(-c2ccc(SCc3ccc(Cl)cc3)nn2)s1	2	.	9	-11%	.
N#Cc1ccc(-c2nc3c4ccccc4ccn3c2Cc2cccc(Cl)c2)cc1	.	.	.	64%	.
COc1ccc(N2CCN(C(c3ccccc3)c3sc4nc(C)nn4c3O)CC2)cc1 (stereo unspecified)	5	-2%	-4	0%	.
COc1cccc(NC(=O)CN2CCN(CC(=O)Nc3ccc(F)cc3)CC2)c1	-4	6%[46.1 µM]	-7	5%	8%[46.1 µM]
O=C(Nc1cnc2sc3c(n2c1=O)CCCC3)c1ccc(F)cc1	25*	23%	44*	10%	?
O=C(NCc1ccccc1)Nc1cccn(Cc2ccccc2Cl)c1=O	3	.	50*	-11%	.
NC(=O)COc1ccc2oc(-c3ccccc3)cc(=O)c2c1	27*	-13%	69*	3%	-13%
COc1ccc(CCNC(=O)c2cccs2)cc1	32*	?	48*	1%	?
Cc1cc(C)n2nc(C(=O)Nc3ccc4c(c3)OCCO4)nc2n1	.	.	.	1%	.
O=C(Nc1sc2c(c1C(=O)O)CCC2)c1cccc(Cl)c1	44*	?	70*	-20%	-29%[46.1 µM]
CNc1nc(-c2ccc3c(c2)CCN3C(=O)c2ccccc2C)cs1	34*	?	64*	-5%	?
CC(C)OCCCNC(=O)c1cc2c(-c3ccc(Cl)cc3)nn(C)c2s1	.	-15%[46.1 µM]	.	.	10%[46.1 µM]
CCSc1nsc(NC(=O)Nc2ccccc2F)n1	33*	?	30*	-17%	?
CN(C)c1ccc(CNC(=O)C2(C)Cc3c(-c4ccc(N(C)C)cc4)ccnc3O2)cc1 (stereo unspecified)	.	.	.	11µM*	.
CCOC(=O)c1ccc(CN(Cc2ccccc2C)S(=O)(=O)c2ccc(F)c(C)c2)cc1	.	.	.	.	-20%[46.1 µM]
CCOC(=O)c1cc(S(=O)(=O)NC2CCC(C)CC2)cn1C (stereo unspecified)	-4	?	-4	-6%	?
CC(C)CCOc1ccc(/C=N/N2C(=O)CSC2=S)cc1	-3	-1%[46.1 µM]	-13	23%	12%[46.1 µM]
CC(=C/C(=O)O)/C=C/c1ccc(Cl)o1	50*	-4%	78*	1%	4%
CCOC(NC(=O)c1ccccc1)C(NC(=O)c1ccccc1)OCC (stereo unspecified)	6	20%	-1	-1%	8%
CSc1cccc(NC(=O)CCc2ccccc2)c1	18*	-15%[46.1 µM]	50*	-1%	18%
CN(C)c1ccc(NC(=O)c2cccc(C(=O)Nc3ccc(N(C)C)cc3)n2)cc1	49*	?	+	10µM*	?
CCOC(=O)COc1ccc2c(=O)cc(-c3ccccc3)oc2c1	9	.	19	8%	.
COc1cccc(OC)c1NC(=O)CN(C)S(=O)(=O)c1ccc2c(c1)OCCO2	-9	-1%[46.1 µM]	4	5%	4%
O=C(NCc1ccco1)c1ccc2c(c1)CCO2	18	-1%[46.1 µM]	17	-9%	13%
O=C(O)C1CC(c2ccccc2)=Nc2ccccc2S1 (stereo unspecified)	58*	7%[46.1 µM]	72*	-11%	-1%
COc1cc(NC(=O)Cn2cnc3c(OCc4ccccc4)ncnc32)cc(OC)c1OC	.	.	.	-7%	.
OC[C@@H]1CN(Cc2cccs2)C[C@H](n2cnc3c(NCc4ccc(F)cc4)ncnc32)O1	.	.	.	-23%	.
O=C(O)c1cn(Cc2ccccc2Cl)c2ccc(S(=O)(=O)N3CCOCC3)cc2c1=O	2	.	3	-1%	.

From PubChem
